The list is not random: actives were taken first. Their share in the collection is about 3.3%.
Sm TGR block: qHTS Assay for the Inhibitors of Schistosoma Mansoni Peroxiredoxins | Schistosoma mansoni thioredoxin glutathione reductase (TGR), Q962Y6 | purified TGR, DTNB reduction, TNB absorbance 405 nm | Potency, µM (doses to about 114 µM), for inactives: at the top dose activity change, negative = inhibition, usual class: inhibitors | hit rate 3% among 360,000; also: nearly all actives have a fitted effect of over 60% in size
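Kinetic colorimetric format: TGR-catalysed, NADPH-driven DTNB reduction monitored via TNB absorbance. Enzyme dispensed at 20 nM; compound exposure 15 min at room temperature before reaction start.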
AmpC no deterg: qHTS Inhibitors of AmpC Beta-Lactamase (assay without detergent); AID 485341, 2010; hit rate 0.52% among 330,000; Potency, µM (titrated, usually from 57.1 µM), for inactives: at the top dose activity change, negative = inhibition, usual class: inhibitors; AmpC nitrocefin hydrolysis, absorbance 480 nm, 0.0001% Triton;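 also: plate controls were no compound for no effect and no enzyme for full effect; nearly all actives have a fitted effect of over 20% in size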
Target sequence (P00811 whole entry, looked up): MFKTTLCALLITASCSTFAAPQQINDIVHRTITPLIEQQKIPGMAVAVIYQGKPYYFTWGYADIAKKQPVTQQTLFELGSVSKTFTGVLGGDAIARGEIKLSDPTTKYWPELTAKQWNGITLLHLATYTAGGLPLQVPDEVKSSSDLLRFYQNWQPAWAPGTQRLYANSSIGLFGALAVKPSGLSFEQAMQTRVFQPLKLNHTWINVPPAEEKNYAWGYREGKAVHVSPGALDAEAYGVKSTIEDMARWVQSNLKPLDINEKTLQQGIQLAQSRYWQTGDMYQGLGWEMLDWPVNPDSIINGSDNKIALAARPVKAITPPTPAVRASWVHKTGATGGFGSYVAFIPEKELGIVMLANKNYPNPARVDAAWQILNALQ
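AmpC (5.3 nM in the dispensed reagent) in 20 mM phosphate pH 7.0 with 0.01% (detergent screen) or 0.0001% Triton X-100 was preincubated with compounds for 15 min at room temperature. Nitrocefin was then added from an 800 uM solution, and hydrolysis was followed at 480 nm.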
AmpC inh detg: qHTS Inhibitors of AmpC Beta-Lactamase (assay with detergent); hit rate 0.041% among 370,000; Potency, µM (titrated, usually from 114 µM), without a hit: at the highest dose activity change, negative = inhibition, hits mostly inhibitors; AID 485294, 2010; P00811; AmpC hydrolysis of nitrocefin, absorbance 480 nm, 0.01% Triton;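 also: 0% = no-compound wells and -100% = no-enzyme wells; nearly all actives have a fitted effect of over 25% in size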
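AmpC (5.3 nM in the dispensed reagent) in 20 mM phosphate pH 7.0 with 0.01% (detergent screen) or 0.0001% Triton X-100 was preincubated with compounds for 15 min at room temperature. Nitrocefin was then added from an 800 uM solution, and hydrolysis was followed at 480 nm.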
Starred values were filed as active, the others as inactive; ? = inconclusive; nt = no result given; [ ] = another dose, or the depositor's remark. Calls follow the shape of the dose curve; as a rule, active = well fitted curve in the direction sought with a large enough effect; inconclusive = small, poorly fitted or top-dose-only effect, or another doubt; inactive = no such curve, though single readings can be large; an effect the other way counts as inactive or inconclusive. Unless noted, % is scaled to controls: 0 for no effect and ±100 for the full control effect; potency is read from the fitted curve at half-maximal effect.

SMILES	Sm TGR block	AmpC no deterg	AmpC inh detg
Cc1ccc(C(=O)CCNc2ccc(F)c(Cl)c2)o1	?	-11.2%	-12.4%
Cc1ccc(C)n1-c1ccc(N(C)C)cc1	31.6µM*	-15.6%	2.2%
O=C(C1CCN(S(=O)(=O)c2ccc(Br)s2)CC1)N1CCN(c2cccc(Cl)c2)CC1	1.9%	nt	11.0%
O=c1cc(-c2ccccc2Cl)oc2cc(O)cc(O)c12	-2.8%	-23.9%	-11.6%
CC(=O)N1CCN(c2nc(-c3ccco3)c3c(c2C#N)CC(C)(C)SC3)CC1	11.2µM*	162.2%	0.6%
CCSC1=NC(C)(C)C=C(/C=C/c2ccc(Cl)cc2Cl)N1	17.8µM*	29.4%	-7.1%
Cc1cccc(C)c1NC(=O)c1sc(-n2nc(C)c(Cc3ccccc3)c2C)nc1C	4.8%	nt	23.7%
Cc1ccc2oc(C(=O)Nc3ccc(S(=O)(=O)Nc4nc(C)cc(C)n4)cc3)cc(=O)c2c1	-0.2%	nt	-5.7%
O=c1oc(CCO)cc2ccccc12	nt	-5.8%	nt
CN1CCN(C(=O)/C=C/c2ccccc2)CC1	-13.1%	-6.7%	0.3%
COc1ccc2c(c1)OCC1=C2CCC2(C)C(=O)CC=C12 (configuration not stated)	20µM*	-33.1%	-19.2%
O=C(Nc1ccc2c(c1)CCCN2C(=O)c1cccs1)c1cccc(C(F)(F)F)c1	1.1%	nt	-0.4%
COc1ccc2sc(N(Cc3cccnc3)C(=O)c3cccs3)nc2c1	13.9%	nt	1.2%
Cc1ccc(-c2c(CN3CCN(c4cc(Cl)ccc4C)CC3)csc2C)cc1	-3.6%	nt	5.7%
Cc1ccc(C)n1-c1cccc(C(=O)O)c1	8.91µM*	-5.9%	-1.9%
CC(=O)Nc1cccc(NC(=O)CCn2c(=O)sc3ccccc32)c1	-4.4%	-24.1%	-2.0%
CCn1c(CNS(=O)(=O)c2ccc(Br)cc2)nnc1SC	3.55µM*	-8.1%	0.5%
CC1=C(C(=O)Nc2cc(Cl)ccc2C)C2(CCCCC2)OC1=O	-14.6%	nt	-1.5%
C/C(=N\Nc1ccc(Cl)c(C(=O)O)c1)c1ccc(Br)s1	50.1µM*	-14.2%	-18.0%
CC(=O)NC(c1ccco1)c1cc(Cl)c2ccccc2c1O (configuration not stated)	63.1µM*	-2.1%	-1.7%
O=C(O)c1ccc(CSCc2ccccc2Cl)o1	-34.1%	-9.2%	-24.9%
Cc1cccc2nc(CSCc3ccco3)cn12	28.2µM*	-28.4%	-12.0%
CCC1CO/C(=C(\C(Cl)=C(Cl)Cl)[N+](=O)[O-])N1 (configuration not stated)	8.91µM*	-13.4%	5.0%
COc1cccc(CNS(=O)(=O)c2ccc(N3CCCCS3(=O)=O)cc2)c1	8.3%	nt	10.7%
COCCN1C=C2C(=O)C(C)(OC(=O)CCC(=O)OC)C(=O)C=C2C=C1C1CC1 (configuration not stated)	-9.6%	-1.0%	0.1%
SMILES	Sm TGR block	AmpC no deterg	AmpC inh detg
CCOC(=O)Cn1c(=O)oc2cc(S(=O)(=O)NCCc3ccc(C)cc3)ccc21	2.1%	10µM*	?
O=C(Cn1ncc2c1-c1ccccc1OC2)N1CCN(c2ccccc2)CC1	3.7%	nt	-14.0%
Cc1sc(NC(=O)c2ccccc2)c(C(c2ccccn2)N2CCN(CCO)CC2)c1C (configuration not stated)	-0.2%	350.2%	-1.6%
COc1ccc2c(c1)CCc1c-2nc2ccccc2c1N1CCOCC1	39.8µM*	10.9%	-11.9%
Cc1ccc(CNC(=S)Nc2ccc(C)c([N+](=O)[O-])c2)cc1	-2.6%	-21.9%	10.1%
CCOC(=O)c1c(C)[nH]c(CCC(=O)Nc2cc(C)cc(C)c2)c1C	-11.9%	nt	-2.5%
CCc1ccc(NC(=O)CC2C(=O)N(c3cccc(OC)c3)C(=O)N2Cc2ccc(F)cc2)cc1 (configuration not stated)	1.5%	nt	15.7%
O=c1c(O)c(-c2cc(O)c(O)c(O)c2)oc2cc(O)cc(O)c12	3.55µM*	-42.1%	?
Cc1ccc(/C=C2\CCCC3=C2NC(=S)NC3c2ccc(C)cc2)cc1 (configuration not stated)	?	-53.2%	-4.7%
CCOC(=O)c1c(NC(=O)/C=C/c2ccc(OCC)cc2)sc(C(C)=O)c1C	-2.1%	nt	6.5%
COc1cccc(NC(=O)c2c(N3CCCC3=O)c3cc(C)ccc3n2C)c1	-3.4%	nt	16.2%
O=C(CCl)N=c1sccn1Cc1cccc2ccccc12	25.1µM*	-32.3%	-2.2%
Cc1cc(NC(=O)CSc2nc3ccccc3[nH]2)no1	-0.1%	18.1%	-7.3%
CC1(C)Cc2c(C#N)c(N)sc(=S)c2CS1	31.6µM*	-40.1%	-1.3%
CSc1cccc(NC(=O)/C=C/c2ccco2)c1	1.12µM*	-57.4%	-2.9%
O=C(COc1ccc(Cl)cc1)NCC(c1ccco1)S(=O)(=O)c1ccc(Cl)cc1 (configuration not stated)	28.2µM*	nt	1.8%
O=C1CC(SCCO)C(=O)N1c1ccccc1 (configuration not stated)	-4.7%	-19.7%	0.1%
Cc1ccc(NC(=O)c2cc(-c3ccc(C)c(C)c3O)n[nH]2)cc1C	10.8%	-22.9%	-17.2%
C=CCOc1ccc(/C=C2/C(=O)ON=C2C)cc1OC	0.0%	-16.2%	0.7%
C=CCN1C(=O)S/C(=C\c2ccc(N3CCOCC3)cc2C)C1=O	-33.5%	5.5%	-4.1%
CCCOc1cccc(C(=O)N(Cc2sccc2C)C2CCS(=O)(=O)C2)c1 (configuration not stated)	4.3%	nt	9.8%
O=[N+]([O-])c1c(NCc2ccco2)ccc2nonc12	-21.9%	-20.2%	-3.5%
COc1ccc(NC(=O)c2cc3c([nH]c4ccccc43)c(C)n2)cc1	0.7%	8.91µM*	-7.1%
CC(NC(=O)CN(c1ccc(Cl)cc1Cl)S(=O)(=O)c1ccccc1)c1ccccc1 (configuration not stated)	-0.1%	nt	-1.6%
CC(/C=N/n1c(-c2ccccc2)n[nH]c1=S)=C\c1ccco1	?	-54.1%	2.0%
SMILES	Sm TGR block	AmpC no deterg	AmpC inh detg
COc1ccc(CCNC(=O)c2ccc3c(c2)CCN3S(=O)(=O)c2ccc(Cl)cc2)cc1	0.5%	nt	3.1%
CCOc1ccc(CNS(=O)(=O)c2ccc(-c3ccc(=O)[nH]n3)o2)cc1OC	?	-10.2%	-4.8%
Cn1c(N)c(C#N)c2c(c1=S)COC(C)(C)C2	-36.0%	-21.9%	-16.4%
CCOC(=O)Cc1ccc(NC(=O)N2CC(C)Oc3ccc(Cl)cc32)cc1 (configuration not stated)	-0.5%	nt	-3.2%
CCCOc1ccc(-c2nn(-c3ccccc3)cc2C2NC(=O)NC(C)=C2C(=O)OC)cc1C (configuration not stated)	5.4%	nt	?
CCCN(C(=O)CCl)C1=CCCCC1	11.2µM*	-13.3%	0.9%
C=CCOC(=O)c1[nH]c2c(c1C)C(=O)CC(c1ccco1)C2 (configuration not stated)	44.7µM*	-11.9%	?
CN1C(=O)/C(=C/c2ccc(N3CCCCCC3)o2)C(=O)NC1=S	39.8µM*	-36.3%	-11.0%
O=C1CC(N2CCN(Cc3ccc4c(c3)OCO4)CC2)C(=O)N1c1cccc2ccccc12 (configuration not stated)	-20.2%[57.1 µM]	90.2%	-8.0%
CC(=O)c1ccccc1OCC(O)Cn1c(CO)nc2ccccc21 (configuration not stated)	-1.1%	nt	2.2%

Bioassay records deposited in PubChem by National Center for Advancing Translational Sciences (NCATS).
